{"source": "the supplement of paper PMC3484114", "note": "± gives the standard deviation."}
{"test_system": "OVCAR-3-derived ovarian cancer stem-like cells (spheroids)", "assay": "cell growth relative to untreated control; higher = more growth (less inhibition)", "settings": "2.29 µM; 96 h", "outline": "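Percent growth was calculated against untreated wells once blanks were subtracted and Grubbs outliers removed. The cells were OVCAR-3 spheroid-derived stem-like cells, trypsinized and plated at 50,000 cells/mL in stem cell medium on ultra-low attachment 96-well plates for a 24 h preincubation. They were then exposed to compounds at 2.29 uM for 96 h at 37°C, 5% CO2, in 4 replicate wells, and viability was measured by TOX8 resazurin fluorescence (ex 560/em 590 nm) after 4 h.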", "units": {"cell growth": "%"}}
{"smiles": "O=C(OCC12CC3CC(CC(C3)C1)C2)c1ccc(NCc2cc(O)ccc2O)cc1", "cell growth": "159 ± 28"}
{"smiles": "CCOC(=O)C1=C(C)NC(=S)NC1c1ccccc1", "note": "(centres undefined)", "cell growth": "103 ± 12"}
{"smiles": "Cc1c2cc[n+](CCN3CCCCC3)cc2c(C)c2c1[nH]c1ccc(O)cc12", "cell growth": "146 ± 52"}
{"smiles": "CC(=O)c1ccc(Oc2ccc(/C(C)=N/N=C(N)N)cc2)cc1", "cell growth": "32.4 ± 7.5"}
{"smiles": "Nc1nc2c(ncn2[C@@H]2O[C@H](CO)[C@@H](O)[C@H]2O)c(=O)[nH]1", "cell growth": "107 ± 11"}
{"smiles": "Oc1ccc(/C=N/NC(=S)Nc2cccnc2)nc1", "cell growth": "145 ± 23"}
{"smiles": "COc1c(O[C@@H]2O[C@H](CO)[C@@H](O)[C@H](O)[C@H]2O)cc2c(c1OC)-c1ccc(OC)c(=O)cc1[C@@H](NC(C)=O)CC2", "cell growth": "119 ± 20"}
{"smiles": "CC(C)=CC1C(C(=O)O)C1(C)C", "note": "(centres undefined)", "cell growth": "103 ± 37"}
{"smiles": "COc1cc2oc(=O)cc(C)c2cc1[N+](=O)[O-]", "cell growth": "137 ± 45"}
{"smiles": "C=C1CC(Cn2cc(Br)c(=O)[nH]c2=O)(c2ccc(-c3ccccc3)cc2)OC1=O", "note": "(centres undefined)", "cell growth": "57.1 ± 20"}
{"smiles": "CCOC(=O)CCc1c(C)c2c(O)cc(O)cc2oc1=O", "cell growth": "100 ± 21"}
{"smiles": "N#CC(C#N)=Cc1cccc(Oc2ccccc2)c1", "cell growth": "74.1 ± 8"}
{"smiles": "Cc1cc(N(C)C)ccc1N=Nc1ccc2ncccc2c1", "cell growth": "83.2 ± 6.3"}
{"smiles": "OCc1ccc(-c2ccc(-c3ccc(CO)s3)o2)s1", "cell growth": "92.2 ± 21"}
{"smiles": "O=C(/C=C/c1c(O)ccc2ccccc12)c1cccc(O)c1", "cell growth": "94.3 ± 20"}
{"smiles": "CCCC(=O)OCC1OC(n2ccc(N)nc2=O)C(OC(=O)CCC)C1OC(=O)CCC", "note": "(centres undefined)", "cell growth": "31.7 ± 19"}
{"smiles": "COc1ccc(OC)c(-c2cc(=O)c3c(OC)c(OC)c(OC)c(OC)c3o2)c1", "cell growth": "128 ± 50"}
{"smiles": "O=[N+]([O-])c1ccc(N=Nc2c(O)[nH]c3ccccc23)c([N+](=O)[O-])c1", "cell growth": "132 ± 29"}
{"smiles": "O=C1NC(c2cccc3ccccc23)Nc2ccccc21", "note": "(centres undefined)", "cell growth": "34.9 ± 6.6"}
{"smiles": "Nc1ccc(N)c2c1C(=O)c1ccccc1C2=O", "cell growth": "97.9 ± 12"}
{"smiles": "O=c1[nH]c2ccc(O)cc2o1", "cell growth": "80.8 ± 13"}
{"smiles": "COC(=O)C1(C)CCCC2(C)c3cc(OC)ccc3C(=O)C(Br)C12", "note": "(centres undefined)", "cell growth": "89.4 ± 39"}
{"smiles": "Clc1ccc(-c2c(C3=NCCCN3)nnn2-c2ccc(Cl)cc2)cc1", "cell growth": "156 ± 57"}
{"smiles": "COc1ccc2cccc(C(=N)c3ccc(C)c4c3CCC4)c2c1", "cell growth": "95.3 ± 25"}
{"smiles": "N#CC(=S)Nc1ccc(Cl)c(Cl)c1", "cell growth": "90.6 ± 12"}
{"smiles": "CCC(C#N)(c1ccccc1)N(CCc1ccccc1)C(=O)c1ccccc1", "note": "(centres undefined)", "cell growth": "129 ± 28"}
{"smiles": "COC(=O)c1cc(-c2c[nH]cc2C(=O)OCc2ccccc2)cn1S(=O)(=O)c1ccc(C)cc1", "cell growth": "140 ± 35"}
{"smiles": "COc1cc2cc3c4cc(OC)c(OC)cc4cc[n+]3c(C)c2cc1OC.O=C(O)CS(=O)(=O)[O-]", "cell growth": "53.7 ± 9.7"}
{"smiles": "CCCCCCCCCCSCC(CO)NC(=O)/C=C/c1c(C)[nH]c(=O)[nH]c1=O", "note": "(centres undefined)", "cell growth": "107 ± 23"}
{"smiles": "CCCCOCc1cc(CN2CCN(C)CC2)c(O)c2ncccc12", "cell growth": "85.3 ± 33"}
{"smiles": "CCOC(=O)C1=C(O)CSC1=Nc1ccc(N=C2SCC(O)=C2C(=O)OCC)cc1", "cell growth": "108 ± 30"}
{"smiles": "Nc1nc(N)c2ncn(-c3ccccc3)c2n1", "cell growth": "162 ± 19"}
{"smiles": "CC(CN(C)C)C(=O)c1ccccc1C(=O)O", "note": "(centres undefined)", "cell growth": "92.7 ± 31"}
{"smiles": "Cn1c(=O)c2nc3sc4c(n3c2n(C)c1=O)C(=O)c1ccccc1C4=O", "cell growth": "115 ± 20"}
{"smiles": "CN(C)CCN1C(=O)c2cccc3cc(N)cc(c23)C1=O", "cell growth": "60.2 ± 11"}
{"smiles": "COc1ccccc1Cc1nc(-c2ccccc2)nn(C2OC(COC(C)=O)C(OC(C)=O)C(OC(C)=O)C2OC(C)=O)c1=S", "note": "(centres undefined)", "cell growth": "97.5 ± 16"}
{"smiles": "CCCC(=O)[O-].[Na+]", "cell growth": "88.2 ± 19"}
{"smiles": "CN=c1sc2c(n1C)C(=O)c1ccccc1C2=O", "cell growth": "83.2 ± 26"}
{"smiles": "CCOC(C)C(C=NNC(N)=S)=NNC(N)=S", "note": "(centres undefined)", "cell growth": "23 ± 5.7"}
